From PubChem
Shown are actives, neighbours in structure and some others; about 2.2% of the full set was active somewhere.
GASC-1 inh – human JMJD2C demethylase inhibition. inhibition, % at 2.35 µM. AID 2099. hit rate 0.069% among 330,000. GST-JMJD2C(1-420) H3K9me3 demethylation, DELFIA europium. Q9H3R0;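 active = more than half of a compound's replicate wells show inhibition beyond 50%, single wells judged on their own value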;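 note: signal counts dimethyl H3K9 product captured on neutravidin plate; 0% = median of DMSO wells and 100% = 0.3 times that DMSO median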
Target sequence (Q9H3R0 1-420 limits assumed): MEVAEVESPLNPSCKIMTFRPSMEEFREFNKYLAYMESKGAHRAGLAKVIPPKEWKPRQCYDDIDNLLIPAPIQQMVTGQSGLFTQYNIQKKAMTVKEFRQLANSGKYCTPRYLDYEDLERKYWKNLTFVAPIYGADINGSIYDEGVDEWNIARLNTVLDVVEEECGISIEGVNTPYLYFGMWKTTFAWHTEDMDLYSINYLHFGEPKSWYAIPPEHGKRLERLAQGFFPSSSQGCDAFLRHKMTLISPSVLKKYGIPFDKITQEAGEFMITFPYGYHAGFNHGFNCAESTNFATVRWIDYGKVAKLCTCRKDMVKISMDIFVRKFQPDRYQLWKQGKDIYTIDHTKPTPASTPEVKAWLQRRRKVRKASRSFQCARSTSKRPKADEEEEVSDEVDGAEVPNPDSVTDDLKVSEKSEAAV
m5-HT2A agonist – mouse HTR2A agonism via beta-arrestin recruitment; CHO-K1 mHTR2A beta-arrestin complementation, luminescence; percent of 30 µM serotonin response; activation, % at 7.6 µM; AID 624169; P35363; hit rate 0.66% among 360,000;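 active = activation above a run cutoff, the mean activation of all tested compounds plus 3 SD, cut at about 14% in these data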;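 note: 0% = plate median of compound wells and 100% = 30 µM serotonin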
Granule exo inh – lytic granule exocytosis inhibition; TALL-104 LAMP-1 surface exposure, flow cytometry; cells stimulated with thapsigargin and PMA; inhibition, % at 10 µM; hit rate 0.66% among 360,000;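 active = inhibition above about 55%, limit read from the data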
V-ATPase pH – yeast V-ATPase proton transport regulation by pHLuorin. S. cerevisiae, pHLuorin cytosolic pH fluorescence. response, % at 10 µM. hit rate 0.37% among 350,000. AID 504577; in the data active = response mostly above about 7.3%, no sharp cut-off; inactive = mostly below about 5.4%; note: actives read high
MEX-5 binding – C. elegans MEX-5 TCR-2 RNA binding activity | Q9XUB2 | hit rate 0.38% among 300,000 | MEX-5/FITC-TCR2 RNA binding, fluorescence polarization; stronger effect = lower value | activity score (negative = inhibition of binding), % at 10 µM;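 active = inhibition past about -25% in most replicates, and total fluorescence under double the plate's negative control median, limit read from the data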;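 note: 0% = DMSO and -100% = 5 µM competing unlabeled TCR2 RNA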
VLA-4 inh – inhibition in a human VLA-4 binding assay; P13612; hit rate 0.2% among 330,000; inhibition, % (about 7 µM as worked out from the volumes in the protocol); VLA-4 expressing cells, ligand binding flow cytometry; in the data active = inhibition above about 50%
An asterisk follows results filed as active.

For CC(C)(C)c1ccc(C(=O)Nc2cccc3ncccc23)cc1 the results were GASC-1 inh 0, m5-HT2A agonist 6, Granule exo inh -1, V-ATPase pH -5, MEX-5 binding -74* and VLA-4 inh -50.
CN1CCc2c(sc(NC(=O)c3ccc4ccccc4c3)c2C(N)=O)C1 was read as GASC-1 inh -5, m5-HT2A agonist -10, Granule exo inh 49, V-ATPase pH 7, MEX-5 binding -92* and VLA-4 inh 0.
Screening Cc1ccc(NC(=O)CCN2C(=O)c3cccc4cccc(c34)C2=O)cc1 returned GASC-1 inh -2, m5-HT2A agonist 1, Granule exo inh -2, V-ATPase pH 1, MEX-5 binding -3 and VLA-4 inh -6.
NS(=O)(=O)c1ccc(NC(=O)COC(=O)COc2ccc3ccccc3c2)cc1 was read as GASC-1 inh 8, m5-HT2A agonist 17*, Granule exo inh -2, V-ATPase pH -1, MEX-5 binding 0 and VLA-4 inh -1.
Screening COC1=C(OC)C(=O)C(Sc2ccc3ccccc3c2)=CC1=O returned m5-HT2A agonist 1, Granule exo inh 86* and V-ATPase pH 5.
Screening COc1ccc(/C=C2\SC(=S)N(CCC(=O)N3CCOCC3)C2=O)cc1 returned GASC-1 inh -27, m5-HT2A agonist 4, Granule exo inh -2, V-ATPase pH -2, MEX-5 binding 2 and VLA-4 inh -3.
For O=Nc1c(-c2cccc([N+](=O)[O-])c2)nc2ncccn12 the results were GASC-1 inh -46, m5-HT2A agonist 2, Granule exo inh 74*, MEX-5 binding -3 and VLA-4 inh 0.
`COC(=O)C=CSC(=S)C1CCCC1=N` (centres undefined) gave m5-HT2A agonist -1, Granule exo inh -7 and V-ATPase pH 3.
For CCO[C@H]1OC(C(=O)NCc2ccccc2)=C[C@@H](C(C)(C)C)[C@@H]1CCCO the results were GASC-1 inh 3, m5-HT2A agonist -2, Granule exo inh -22, V-ATPase pH 1, MEX-5 binding 0 and VLA-4 inh 14.
For CC(C)C(NC(=O)CNC(=O)OC(C)(C)C)C(=O)NCc1ccccc1 (centres undefined) the results were GASC-1 inh -16, m5-HT2A agonist 5, Granule exo inh -2, MEX-5 binding 1 and VLA-4 inh 2.
`CNc1c(N)n(Cc2ccccc2)c(=O)[nH]c1=O` gave GASC-1 inh -23, m5-HT2A agonist -4, Granule exo inh -5, V-ATPase pH -2, MEX-5 binding -32* and VLA-4 inh -5.
For COc1ccc2cc([C@H](C)C(=O)O)ccc2c1 the results were GASC-1 inh 7, m5-HT2A agonist 41*, Granule exo inh 1, V-ATPase pH -4, MEX-5 binding -1 and VLA-4 inh -1.
`CCCCCCCCOC(=O)c1c(CSC(=N)N)n(C)c2cc(Br)c(OC(C)=O)cc12` gave GASC-1 inh 2, m5-HT2A agonist -1, Granule exo inh 72*, V-ATPase pH -1, MEX-5 binding 2 and VLA-4 inh -2.
COc1nc(NC(=O)c2ccc(F)cc2)nc(OC)c1-c1ccccc1 was read as GASC-1 inh -17, m5-HT2A agonist -3, Granule exo inh 9, V-ATPase pH 0, MEX-5 binding -2 and VLA-4 inh -19.
Screening Cc1ccc(Cl)cc1N1CCN(S(=O)(=O)c2ccc3[nH]c(=O)c(=O)[nH]c3c2)CC1 returned GASC-1 inh -2, m5-HT2A agonist -1, Granule exo inh -1, V-ATPase pH 0, MEX-5 binding 0 and VLA-4 inh 4.
`CC(C)C(NC(=O)c1ccco1)C(=O)NCC(c1ccco1)N(C)C` (centres undefined) gave GASC-1 inh -3, m5-HT2A agonist -1, Granule exo inh 2, V-ATPase pH 16*, MEX-5 binding 1 and VLA-4 inh 3.
Screening C=CCOc1ccc(CN(C)C(=O)c2ccc(CNS(=O)(=O)c3ccc(C)c(C)c3)cc2)cc1 returned GASC-1 inh 5, m5-HT2A agonist -2, Granule exo inh -5, V-ATPase pH 5 and VLA-4 inh 20.
`CCC1(CC)NC(=S)NC1=S` gave m5-HT2A agonist 5, Granule exo inh -1 and V-ATPase pH 1.
`COc1ccc(NC(=S)NNc2ccc(S(=O)(=O)Nc3ccccc3C(=O)O)cc2[N+](=O)[O-])cc1` gave GASC-1 inh 4, m5-HT2A agonist -2, Granule exo inh 0, V-ATPase pH 2, MEX-5 binding -87* and VLA-4 inh -5.
Screening COc1ccccc1C(=O)Nc1nnc([C@@H]2C[C@H](O)[C@@H](CO)O2)s1 returned m5-HT2A agonist 10 and Granule exo inh 3.
`O=C(O)c1ccc2c(c1)OCCOCCOCCOCCOCCO2` gave GASC-1 inh -13, m5-HT2A agonist -2, Granule exo inh -2, V-ATPase pH 2, MEX-5 binding 2 and VLA-4 inh -9.
Cc1c(C=O)c2cc(OCc3ccccc3)ccc2n1C was read as GASC-1 inh 11, m5-HT2A agonist -2, Granule exo inh 69*, V-ATPase pH 0, MEX-5 binding 0 and VLA-4 inh 2.
Screening Cc1[nH]c2ccccc2c1/C=C/c1cc[n+](C)cc1 returned GASC-1 inh -24, m5-HT2A agonist -5, Granule exo inh 1, V-ATPase pH 13* and MEX-5 binding inconclusive.
`CC1=NOC(=O)/C1=C\c1ccc(-c2ccc(Cl)cc2Cl)o1` gave GASC-1 inh 22, m5-HT2A agonist -1, Granule exo inh 96*, V-ATPase pH 3 and MEX-5 binding 2.
For CNc1ccc(Br)cc(C(=O)/C=C/c2ccc(OC)cc2OC)c1=O the results were GASC-1 inh 7, m5-HT2A agonist -2, Granule exo inh -2, V-ATPase pH 3, MEX-5 binding 2 and VLA-4 inh 9.
For Cc1cc(C)c(S(=O)(=O)/N=C2\C=C(Nc3ccc(C(=O)O)cc3)C(=O)c3ccccc32)c(C)c1 the results were GASC-1 inh -7, m5-HT2A agonist -4, Granule exo inh 8, V-ATPase pH 0, MEX-5 binding -1 and VLA-4 inh -2.
`C=C(C)C(=O)Nc1cccc(C2=NOC3(C2)C[C@@H](C(N)=O)N(C(=O)c2cc([N+](=O)[O-])cc([N+](=O)[O-])c2)C3)c1` (some centres undefined) gave GASC-1 inh -2, m5-HT2A agonist -3, Granule exo inh 64*, V-ATPase pH -1, MEX-5 binding 2 and VLA-4 inh 29.
